CYP2C9 inhib: blocks human cytochrome P450 2C9; P11712; CYP2C9 Supersomes, luciferin-H conversion, luminescence; inhibition, % at 5 µM; 20% of 96,000 active;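 active = blocking of liver enzyme CYP2C9 beyond about 50% at 5 µM, limit read from the data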
Target sequence (P11712 whole entry, looked up): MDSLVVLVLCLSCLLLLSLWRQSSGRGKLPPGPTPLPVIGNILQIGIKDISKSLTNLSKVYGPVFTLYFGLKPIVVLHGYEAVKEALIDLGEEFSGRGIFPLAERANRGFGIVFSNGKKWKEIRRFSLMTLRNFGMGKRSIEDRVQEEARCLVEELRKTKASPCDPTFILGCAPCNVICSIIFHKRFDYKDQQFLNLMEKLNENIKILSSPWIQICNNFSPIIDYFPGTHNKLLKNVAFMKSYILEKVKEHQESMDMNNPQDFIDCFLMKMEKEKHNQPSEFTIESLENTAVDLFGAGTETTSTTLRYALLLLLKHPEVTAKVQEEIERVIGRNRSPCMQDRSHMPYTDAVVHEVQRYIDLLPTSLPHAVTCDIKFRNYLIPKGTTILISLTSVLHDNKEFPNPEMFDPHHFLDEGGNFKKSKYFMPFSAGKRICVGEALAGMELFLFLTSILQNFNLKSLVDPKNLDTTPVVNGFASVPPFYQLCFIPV
CYP2C19 act: increases human CYP2C19 enzyme activity. activation factor at 5 µM. 96,000 tested, under 10 active. recombinant CYP2C19, luciferin-H EGE luminescence; active compounds read high; 0 = fully inhibited enzyme, 1 = untreated enzyme;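 active = activation factor of at least 2 at 5 µM in the primary screen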;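 note: 0 = wells with 2.5 mM tranylcypromine and 1 = vehicle-only wells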
CYP2C9 activ: increases human cytochrome P450 2C9 activity. P11712. recombinant CYP2C9, luciferin-H conversion, luminescence; active compounds read high; factor 1 = untreated enzyme, 0 = blocked. activation factor at 5 µM. 1.4% of 96,000 active;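 active = activation factor of 2 or more for CYP2C9 at a 5 µM dose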;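 note: 0 = sulfaphenazole-blocked wells and 1 = vehicle-only wells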
CYP2C19 inh: human CYP2C19 inhibition; P33261; CYP2C19 Supersomes, luciferin-H EGE luminescence, 30 min; inhibition, % at 5 µM; 21% of 96,000 active; AID 778;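 active = CYP2C19 inhibition above a set limit at 5 µM in the primary screen, cut at about 50% in these data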;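 note: plate controls were negative control wells for no effect and 2.5 mM tranylcypromine positive control for full effect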
Cav3 T inh: blocks human Cav3.2 T-type calcium channel; O95180; Cav3.2-expressing cells, Fluo-4 calcium fluorescence FDSS; active compounds read low; B-score at 10 µM; 4% of 100,000 active;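 active = single-dose well whose peak fluorescence ratio is a statistical outlier from its plate by either plate-standardised score or position-corrected B-score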
Starred values were filed as active, the others as inactive; . = no result shown. Only some compounds are listed: those with a hit (about 27% of all), similar ones and a draw of the others.

SMILES	CYP2C9 inhib	CYP2C19 act	CYP2C9 activ	CYP2C19 inh	Cav3 T inh
COc1ccc(S(=O)(=O)c2ccc(O)cc2)cc1	-183	0.3	2.8*	71*	0.64
Cc1ccc2c(c1)N(CC(=O)NCCc1c[nH]c3ccccc13)C(=O)CO2	27	0.1	0.7	93*	-2.2
O=C(c1cccs1)N(Cc1cccc(Cl)c1)C1CCS(=O)(=O)C1 (centres undefined)	28	0.8	0.7	17	-0.42
C=CCn1nc(-c2ccccc2)cc1C(=O)OCC	.	.	.	.	-0.19
C/C=C/C=C/C(=O)N1CC[C@]23c4ccccc4N[C@H]4N(C)c5cccc6c5[C@]42CCN([C@H]6C2OC2(C)C)[C@H]13 (some centres undefined)	.	.	.	.	-4.5*
COc1ccc(C(O)P(=O)(O)CCc2ccccc2)cc1 (centres undefined)	-22	1.2	1.2	-19	0.22
O=C(NCCCCc1ccccc1)C1CC(c2ccccc2C(F)(F)F)=NO1 (centres undefined)	.	.	.	.	-2
NC(=O)Nc1ccc(F)cc1	-3	1	1	-3	0.63
COc1ccc(OCC(O)CNC(=O)c2ccc(Br)cc2)cc1 (centres undefined)	46	0.5	0.5	52*	-1.6
COc1ccc(NC(=O)CC2C(=O)N(c3cccc(OC)c3)C(=O)N2Cc2ccco2)cc1 (centres undefined)	.	.	.	.	1.8
O=C1NCCc2c1[nH]c1c(Cl)ccc(Cl)c21	-143	0.9	2.4*	6	1
CCC(Oc1ccccc1)C(=O)Nc1ccccc1OC (centres undefined)	4	0.6	1	38	-0.46
CCc1ccccc1S(=O)(=O)Cc1ccc(C(=O)NCc2ccc3c(c2)OCO3)o1	95*	0.5	0	54*	0.87
O=C(NCCSCc1ccco1)Nc1ccccc1	25	0.2	0.7	79*	0.066
COC(=O)C(O)(CC(=O)Nc1cc(Cl)ccc1Cl)C(F)(F)F (centres undefined)	.	.	.	.	0.21
Cc1cc(C(=O)OCC(=O)c2c(N)n(C)c(=O)n(C)c2=O)c(C)n1-c1ccccc1	36	0.9	0.6	14	1.3
Cc1ccc(NC(=O)NC(=O)N(c2ccccc2)S(C)(=O)=O)cc1	-4	0.9	1	10	0.37
CCN(CC(=O)N1CCN(C)CC1)S(=O)(=O)c1ccc(Cl)cc1	31	1.1	0.7	-7	0.035
O=C(CC1C(=O)N(c2ccc(F)cc2)C(=O)N1Cc1ccccn1)Nc1ccccc1 (centres undefined)	19	0.4	0.8	56*	-0.37
CN(Cc1c(F)cccc1Cl)c1nnnn1-c1ccccc1	35	0	0.7	100*	-2.2
COc1ccc2[nH]c(=O)c(CN(Cc3ccc4c(c3)OCO4)C(C)=O)cc2c1	-19	1	1.2	4	-0.3
CCn1c(SCC(=O)Nc2cc(OC)c(OC)c(OC)c2)nnc1-c1cccs1	52*	0.8	0.5	19	0.52
COc1ccc(OC)c(C2=NOC(C(=O)Nc3ccccc3SC)C2)c1 (centres undefined)	-33	0.1	1.3	86*	-3
O=c1cc(N2CCOCC2)[nH]c(=O)n1-c1ccc(Br)cc1	-3	1	1	-3	1.3
C=CCOC(=O)c1cc(-c2ccc(/C=C3\C(=O)NC(=O)C(C#N)=C3C)o2)ccc1Cl	61*	0.8	0.4	24	.
SMILES	CYP2C9 inhib	CYP2C19 act	CYP2C9 activ	CYP2C19 inh	Cav3 T inh
O=C(CSc1ncnc2c1cnn2CCc1ccccc1)Nc1cccc(C(F)(F)F)c1	98*	0.2	0	78*	-1.5
COc1ccc2c(c1OC)C(=O)NC(C)=C(C(=O)OC(C)(C)C)C2O (centres undefined)	56*	0.2	0.4	81*	2.3
COc1ccc(CC(=O)c2c(O)cc(O)cc2O)cc1OC	88*	0.2	0.1	77*	-0.093
Cc1ccc(C)c(C(=O)CN2C3=NCCCN3c3ccccc32)c1	-15	1	1.2	-5	-1.9
Cc1ccc(S(=O)(=O)n2ccc(=O)[nH]2)cc1	.	.	.	.	0.096
C/C=C/COC(=O)c1[nH]c2c(c1C)C(=O)CC(c1ccco1)C2 (centres undefined)	39	0.8	0.6	20	-2.1
CC1(C)CC(=O)C2=C(C1)Oc1ncn(Cc3ccco3)c(=N)c1C2c1ccccc1 (centres undefined)	17	1	0.8	2	2.1
Nn1c(SC/C=C/c2ccccc2)nnc1-c1cccnc1	-19	1.1	1.2	-12	0.69
Clc1cccc(-c2nnc(SCc3nc4ccccc4[nH]3)n2Cc2ccco2)c1	87*	0.2	0.1	82*	-5.4*
CC(C)(C)n1nnnc1CN1CCN(C(c2ccccc2)c2ccccc2)CC1	.	.	.	.	-5.4*
COC(=O)CN(c1cccc(OC)c1)S(C)(=O)=O	11	0.8	0.9	22	0.46
CC1(C)CC2CC(C)(CN2C(=O)Cc2ccccc2)C1 (centres undefined)	.	.	.	.	-2.4
CCn1c(SCC(=O)c2cc(C)n(CC3CCCO3)c2C)nc2ccccc21 (centres undefined)	2	0.2	1	76*	-1.9
CN1c2ccsc2C(O)=C(C(=S)Nc2ccccc2)S1(=O)=O	78*	0.9	0.2	12	0.73
CN(C)c1ccc(/C=[N+](\[O-])C(C)(C)/C=N/O)cc1	-13	1	1.1	1	0.16
Cc1ccc(C)c(N2CCN(CC3CC=CCC3)CC2)c1 (centres undefined)	6	0.9	0.9	11	-2.5
Clc1cccc(Cl)c1Cn1cnc(=NCc2ccco2)c2[nH]cnc21	77*	0.7	0.2	30	0.71
CCOC(=O)c1[nH]c(C)c(C(=O)OCCN2C(=O)c3ccccc3C2=O)c1C	85*	0.3	0.2	67*	.
CCC(SC1=N/C(=C/c2ccccc2OC)C(=O)N1c1ccccc1)C(=O)Nc1cc(C)on1 (centres undefined)	67*	0.8	0.3	24	-4.8*
CC1=C(C(=O)Nc2ccccc2)C(c2ccc(C)o2)N2C(=O)CSC2=N1 (centres undefined)	46	0.4	0.5	64*	-7.9*
CCCOc1ccc(S(=O)(=O)NCCN2CCOCC2)c2ccccc12	44	0	0.6	99*	1
CCCCOC(=O)c1ccc(NC(=O)c2c(N)n(C)c(=O)[nH]c2=O)cc1	.	.	.	.	0.085
COC(=O)c1c(C)noc1-c1cc(C)on1	-24	0.9	1.2	14	-0.055
CCOc1cc(C(=O)Nc2c3c(nn2C(C)(C)C)CS(=O)C3)cc(OCC)c1OCC (centres undefined)	.	.	.	.	1.5
CCOC(=O)c1cnn(-c2cc(Oc3cccc(C)c3)ncn2)c1N	21	1	0.8	-5	0.64
SMILES	CYP2C9 inhib	CYP2C19 act	CYP2C9 activ	CYP2C19 inh	Cav3 T inh
CCOC(=O)CSc1nc2sc3c(c2c(=O)n1C1CCCCC1)CCN(C)C3	.	.	.	.	0.43
CCOC(=O)CNC(=O)C(CC(C)C)NC(=O)C1CCCCC1 (centres undefined)	-12	1	1.1	2	0.97
CCN(CC)C(=O)C1CCCN(C(=O)Nc2ccc3nsnc3c2)C1 (centres undefined)	25	0.4	0.8	59*	-0.018
CCCCC(=O)Nc1cccc(-c2nnc(-c3ccccc3)o2)c1	75*	0.5	0.3	52*	-0.8
COc1ccc(-c2noc(CCCc3ccccc3)n2)cc1OC	61*	0.2	0.4	80*	-0.49
CCCCN1CCc2c1nc1ccc(Br)cc1c2N	12	0.6	0.9	45	-1.3

Screening results (PubChem)
